Screens deposited in PubChem by The Scripps Research Institute Molecular Screening Center.
TTR transcr act = activators of transthyretin transcription; SH-SY5Y TTR promoter Gaussia luciferase, luminescence; 100% = recombinant luciferase protein wells; activation, % at 16.7 µM; 1.3% of 92,000 active; AID 1117267;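 active = activation above the mean of all tested compounds plus 3 SD, cut at about 9.5% in these data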;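 also: cells exposed to compounds for one day before reading; 0% = median of all test compound wells on the plate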
TTR inh HuH7 = counter-screen for TTR activators: TTR transcription inhibitors in HuH7 cells. shares compounds with TTR transcr act. HuH7 TTR promoter-Gaussia luciferase reporter, luminescence. inhibition, % at 16.7 µM. 4% of 1,100 active. AID 1117279;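 active = average inhibition above the solvent-only control wells' mean plus 3 SD, cut at about 15% in these data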;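 also: 0% = cells with DMSO only and 100% = cells with inhibitor control FD; inhibitors lower well luminescence so higher value means more inhibition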
TTR up confirm = confirmation of human transthyretin transcription activators; AID 1117280; SHSY5Y TTR promoter Gaussia luciferase, luminescence; 100% = purified Lucia enzyme wells, no cells; activation, % at 16.7 µM; shares compounds with TTR transcr act; 1,100 tested, under 10 active;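 active = mean activation above a set limit taken from the earlier primary screen, cut at about 11% in these data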;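 also: 0% = DMSO-treated cells and 100% = recombinant Lucia luciferase without cells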
Starred values were filed as active, the others as inactive. This is one part of a sample in which hits are shown more often than they occur.

SMILES	TTR transcr act	others
Brc1ccc(-c2noc3c2-c2nc(C4CCCCC4)sc2CC3)cc1	14*	TTR inh HuH7=-4;TTR up confirm=0
COc1cccc(-c2cc3nc(C)c(C)c(N4CCN(Cc5ccco5)CC4)n3n2)c1	-3
COc1ccc(Cl)cc1NC(=O)c1cc(-c2ccccc2)on1	12*	TTR inh HuH7=11;TTR up confirm=0
COc1cccc(NC(=O)CN(C)C(=O)c2ccc(NS(=O)(=O)c3ccc(F)cc3)cc2)c1	0
COC(=O)C[C@H]1CC[C@@H]2[C@H](COc3ccc(NC(=O)NCc4ccccc4)cc3C(=O)N2C)O1	5
O=C(NC1CCCC1)C1c2ccccc2C(=O)N1CCCN1CCOCC1 (stereo not drawn)	1
Cc1ccc(-c2c(NC(=O)c3cccc(C)c3)nc3ncccn23)cc1	2
CCCCCCNC(=O)c1c(N)[nH]c(C(=O)c2ccccc2)c1-c1ccc(O)cc1	-3
Cn1nnnc1SCC(=O)N1CCCc2ccccc21	2
Cc1ccnc2nc(C(=O)OCC(=O)NCCc3ccc(Cl)cc3)nn12	1
O=C(COC(=O)c1ccc(CO)cc1)Nc1ccc2ccccc2c1	-1
COc1ccc([C@@]23CCN=C2c2[nH]c4ccccc4c2CCN3)c(N)c1	-1
COc1ccc(S(=O)(=O)Nc2ccc3c(c2)OCO3)cc1OC	17*	TTR inh HuH7=-15;TTR up confirm=0
CCOC(=O)Cn1c(=O)oc2cc(S(=O)(=O)N3CCN(c4ccccn4)CC3)ccc21	-1
CCN1C(=NCCc2ccc([N+](=O)[O-])cc2)N[C@@H](c2ccccc2)[C@H](C(=O)OC)[C@H]1C	3
O=C(c1ccccc1)C1CCN(c2ncnc3sccc23)CC1	-4
O=C(Cc1cccc(C(F)(F)F)c1)NCc1ccc(Cl)cc1	1
NC(=O)c1nc(-c2ccccc2)c(-c2ccccc2)[nH]c1=O	-2
Cc1ccccc1-c1cc2c(c3c1ccn3C)C1CCC2O1 (stereo not drawn)	-1
Cc1cc(C)n(CC(=O)c2ccccc2)c(=O)c1C#N	16*	TTR inh HuH7=-7;TTR up confirm=0
Cc1cccc(NC(=O)C[n+]2cccc(C)c2)c1	-2
Cc1ccccc1CN1CCCCC(NC(=O)c2ccccc2C(F)(F)F)C1=O (stereo not drawn)	1
C[C@@H](N)P(=O)(O)C[C@H](Cc1ccccc1)C(=O)O	4
Cc1cccc(C(=O)N[C@H]2CC[C@@]34CCCN3C(=O)CCC[C@H]4[C@H]2C)c1	0
COC(=O)[C@]12C[C@H](CC(=O)N3CCOCC3)C(=O)N(Cc3ccco3)C1=C[C@H](C1CCCC1)O[C@@H]2C	2
SMILES	TTR transcr act	others
O=C(Nc1ccc2oc(-c3ccncc3)nc2c1)c1ccc(Br)o1	10*	TTR inh HuH7=-10;TTR up confirm=-1
CC(OC(=O)COc1ccccc1)C(=O)NC1CCCC1 (stereo not drawn)	-1
COCCCNC(=O)C[C@H]1C[C@@]2(C(=O)OC)C(=C[C@H](COCc3ccccc3)O[C@@H]2C)N(Cc2cccc3ccccc23)C1=O	-2
O=C(O)c1cc(-c2ccccc2)nn1CC1CC(c2cccnc2)=NO1 (stereo not drawn)	15*	TTR inh HuH7=-6;TTR up confirm=-1
CCc1nnc(NC(=O)CSc2nnc(-c3cc4ccccc4cc3O)n2CCOC)s1	0
COc1nc(-c2ccccc2)ncc1S(=O)(=O)c1ccccc1	1
COC(=O)c1cccc(Cn2ccc3ccc(-c4ccc5ccn(C(=O)c6ccccc6OC)c5c4)cc32)c1	3
C[C@@H]1CN([C@@H](C)CO)C(=O)CCCn2cc(nn2)CO[C@H]1CN(C)C(=O)Nc1ccc(-c2cccs2)cc1	-1
COc1cccc(CNc2ccc(F)c(Cl)c2)c1O	13*	TTR inh HuH7=-13;TTR up confirm=0
CCCN1Cc2cccc(C(=O)N3CCN(c4ccc(F)cc4)CC3)c2C1=O	-2
CCCNC(=O)c1ccc(N2CCC3(CC2)CC(c2ccccc2)=NO3)c(NC(=O)c2cccc(OC)c2)c1	-3
CCc1ccc2[nH]c(=O)c(CN(Cc3ccco3)C(=S)NCC3CCCO3)cc2c1 (stereo not drawn)	12*	TTR inh HuH7=-24;TTR up confirm=2
CCOC(=O)N1CCN(C(=O)C[C@H]2C(=O)N(CCCOC)C3=CCCC[C@@]32C(=O)OCC)CC1	0
C=CCN1C[C@H](COC(=O)c2cccc(C)c2)Oc2cccc(F)c2S1(=O)=O	-1
O=C(/C=C/[C@H]1O[C@@H](n2cnc3c(NC(=O)c4ccccc4)ncnc32)[C@H](O)[C@@H]1O)NCCc1c[nH]c2ccccc12	-1
CCC[C@H]1[C@@H](OC(=O)N2CCOCC2)CC[C@@]23CCCN2C(=O)CCC[C@@H]13	0
Cc1cn(S(=O)(=O)c2ccc(Cl)cc2)c(C)n1	2
